# About 83,000 compounds went through this panel and 20% of them were active in at least one assay; those are over-represented in the sample as a whole.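 Testing used 96-well plates and a 48-hour single-concentration exposure. Example: -40 means 40% of the starting cells died.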 Values without a mark were called inactive. Active and inactive are the calls of the source. Rule for the calls: active = growth percent below 10; inactive = the rest.
# Tests used:
# Experiment in all cases: NCI-60 one-dose screen, 48 h (100 = growth as untreated, 0 = no growth, -100 = all killed)
# EKVX NSCLC = conditions: 10 µM unless noted
# SN12C renal = conditions: 10 µM unless noted
# UO-31 renal = conditions: 10 µM unless noted
# TK-10 renal = conditions: 10 µM unless noted
# ACHN renal = conditions: 10 µM unless noted
# CAKI-1 renal = conditions: 10 µM
# A498 renal = conditions: 10 µM unless noted
# CCRF-CEM leukemia = conditions: 10 µM unless noted
# RPMI-8226 leukemia = conditions: 10 µM unless noted
# OVCAR-8 ovarian = conditions: 10 µM unless noted
# OVCAR-5 ovarian = conditions: 10 µM unless noted
# OVCAR-4 ovarian = conditions: 10 µM unless noted
# SK-OV-3 ovarian = conditions: 10 µM unless noted
# IGROV1 ovarian = conditions: 10 µM unless noted
# HS 578T breast = conditions: 10 µM unless noted
# NCI/ADR-RES ovarian = conditions: 10 µM unless noted
# SR leukemia = conditions: 10 µM unless noted
# MOLT-4 leukemia = conditions: 10 µM unless noted
Compound,growth (EKVX NSCLC),growth (SN12C renal),growth (UO-31 renal),growth (TK-10 renal),growth (ACHN renal),growth (CAKI-1 renal),growth (A498 renal),growth (CCRF-CEM leukemia),growth (RPMI-8226 leukemia),growth (OVCAR-8 ovarian),growth (OVCAR-5 ovarian),growth (OVCAR-4 ovarian),growth (SK-OV-3 ovarian),growth (IGROV1 ovarian),growth (HS 578T breast),growth (NCI/ADR-RES ovarian),growth (SR leukemia),growth (MOLT-4 leukemia) [%]
COc1ccc([C@H]2[C@H](O)C(=O)N2c2cc(OC)c(OC)c(OC)c2)cc1,44.4%,20.3%,32.4%,69.8%,26.8%,28.4%,-17.5% (active),26.7%,22.8%,2.46% (active),29.5%,69.8%,37.7%,29.6%,16.6%,18%,–,–
C=CCn1c(SCC(=O)Nc2cccc(C(=O)/C=C/c3ccccc3Cl)c2)nc2ccccc2c1=O,94.7%,91.5%,73%,110%,96.3%,79.2%,82.8%,93.8%,1.65% (active),92%,95.1%,87.7%,119%,92%,89.6%,90.4%,14%,–
COc1cnc2c(c1)C(=O)c1c-2n(CCCn2ccnc2)c(=O)c2cc(OC)c(OC)cc12,-9.94% (active),3.73% (active),-91.4% (active),-91.4% (active),-36.1% (active),9.33% (active),17.8%,-2.01% (active),-26.7% (active),-93.9% (active),-40.7% (active),-18.3% (active),-31.8% (active),-20.6% (active),57.1%,1.35% (active),–,–
CS(=O)(=O)c1ccc2c(c1)c1c(n2C(=O)c2ccc(Cl)cc2)CCCC1,59.7%,41.2%,40.3%,67.6%,43.6%,37.1%,38.2%,25.4%,15.4%,35.3%,50.3%,66.4%,90.3%,46.2%,-0.806% (active),25.7%,–,–
CSc1nccc(-c2c(-c3ccc(F)c(OCc4ccc(F)cc4)c3)nc3sccn23)n1,89.8%,74%,53.7%,70%,43.8%,68%,46.5%,81.8%,53.2%,–,95.4%,61.8%,71.4%,55.8%,88.2%,73.6%,73.4%,45.1
Clc1ccccc1/C=C/c1nn2c(-c3ccncc3)nnc2s1,94.2%,103%,93.1%,126%,104%,87.9%,95.2%,97.6%,101%,103%,109%,103%,121%,102%,97.7%,106%,–,–
CS(=O)c1nccc(-c2c(-c3ccc(F)c(OCc4ccc(F)cc4)c3)nc3sccn23)n1 (configuration not stated),75.2%,93.6%,89.3%,108%,77.2%,70.8%,88.2%,45.8%,20.2%,89.1%,100%,101%,115%,17.7%,98.4%,107%,-22.2% (active),–
COc1cc2c3c(n(CCCN4CCCC4)c(=O)c2cc1OC)-c1cc2c(cc1C3=O)OCO2,-55.3% (active),11.8%,40.4%,-86% (active),55.6%,55.3%,80.2%,-11.9% (active),-41.2% (active),-65.3% (active),-73.1% (active),-59.2% (active),53.7%,-70.9% (active),88.6%,-39.6% (active),–,–
CS(=O)c1nccc(-c2c(-c3ccc(F)c(OCc4ccccc4)c3)nc3sccn23)n1 (configuration not stated),83%,97.4%,94.9%,106%,82.6%,89.3%,94.2%,76.4%,60.6%,96.1%,104%,102%,114%,68.7%,101%,102%,-1.23% (active),32.2
C=CCn1c(SCC(=O)Nc2cccc(C(=O)/C=C/c3ccc(C)cc3)c2)nc2ccccc2c1=O,91.5%,91.5%,63.9%,105%,89.5%,80%,85.9%,98.4%,27.1%,82.1%,101%,84.9%,113%,95.8%,101%,84.5%,–,–
Cn1cc(-c2nn3c(=O)cc(-c4ccccc4)nc3s2)c2cc(F)ccc21,64.3%,69.6%,57.1%,85.6%,37.7%,31.6%,62.5%,52.8%,69.2%,36.6%,75.1%,47.5%,68.4%,–,60.9%,42.2%,–,–
Nc1n[nH]c2cccc(C#Cc3cccc(NC(=O)c4cccc(OC(F)(F)F)c4)c3)c12,91%,39.7%,26.9%,97.1%,31.7%,48.3%,56.4%,76.2%,57.2%,60.3%,50.7%,66.7%,105%,19.9%,1.43% (active),57.1%,47%,35.4
O=c1cc(-c2ccccc2)nc2sc(-c3c[nH]c4ccc(Br)cc34)nn12,91.2%,94.9%,79.6%,110%,96.3%,91.4%,85.5%,123%,112%,106%,100%,105%,110%,98.9%,113%,101%,–,–
C/C(=C(/c1ccc(O)cc1)c1ccc(OCCN(C)C)cc1)c1ccc(Cl)cc1,61.4%,59.1%,50.6%,85%,32.8%,36.2%,70.2%,53%,-8.72% (active),62.1%,66.6%,66.9%,83%,58.1%,46.8%,61.8%,-3.2% (active),11.9
CCN1CCN(Cc2ccc(C(=O)Nc3nc4ccc(Oc5ccnc(C(=O)NC)c5)cc4s3)cc2C(F)(F)F)CC1,52.4%,77.4%,33.2%,91.6%,57.4%,47.2%,74.1%,60.6%,26.4%,60.8%,76.7%,61%,83.7%,70.3%,51.9%,67%,–,–
COc1ccc(NC(=O)[C@H](C)N)cc1C(=O)Nc1cccc(-c2cc(=O)c3c(OC)c(OC)c(OC)cc3o2)c1,81.3%,55.4%,29.7%,70.7%,54.2%,49%,50.9%,52.9%,44.1%,50.1%,102%,62.4%,115%,–,27.8%,63.8%,36.5%,51.4
COc1ccc([C@H]2[C@H](O)C(=O)N2c2cc(OC)c(OC)c(OC)c2)cc1Cl,50.1%,22.2%,32.8%,85.4%,26.6%,30.6%,-17% (active),16.4%,19%,-12.7% (active),30.3%,74.4%,27.3%,22.8%,13.6%,-10.6% (active),–,–
C=CCn1c(SCC(=O)Nc2cccc(C(=O)/C=C/c3ccc(Br)cc3)c2)nc2ccccc2c1=O,106%,88.8%,71.2%,102%,84.5%,73.7%,89.3%,95.5%,-3.89% (active),81.6%,96.2%,87.9%,108%,93.6%,83.3%,91.5%,–,–

# Reference: PubChem BioAssay (NCI)
